Source: PubChem BioAssay (National Center for Advancing Translational Sciences (NCATS))
aSyn rescue: qHTS of alpha-syn Inhibitors. Yeast expressing alpha-synuclein, growth rescue, BacTiter-Glo, 24 h. Potency, µM (highest dose often 46.1 µM), inactives show at the top dose growth rescue (activation), actives largely listed as activators. 370,000 compounds, 0.14% hits. AID 652106, 2013; also: % of control where 0% means no effect; nearly all actives have a fitted effect of over 65% in size
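Galactose-induced alpha-syn yeast (OD600=0.02, raffinose-pregrown) + pinned cpd, 24 hr, 30 deg C; growth by BacTiter-Glo luminescence. Growth restoration scores as activation.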
Abeta yeast res: qHTS for compounds that reverse cellular toxicity of Amyloid beta (A-beta) peptide in yeast: Primary Screen; yeast expressing A-beta42, growth rescue, OD600, 48 h; response scale: 0% DMSO, 100% iron-clioquinol control; Potency, µM (doses to about 46.1 µM), hits mostly activators; 410,000 compounds, 0.063% hits; also: nearly all actives have a fitted effect of over 55% in size
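Growth rescue measured by 600 nm absorbance after 48 h yeast culture at 30 C with compound. Values normalized between DMSO and an equimolar ferric chloride plus clioquinol control.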
FUS suppressor: qHTS for Suppressors of FUS Proteinopathy: Primary screen using FUS-linked yeast assay; 390,000 compounds, 0.24% hits; S. cerevisiae FUS-expressing, growth rescue, OD600, 24 h; AID 1347120, 2019; Potency, µM (series often up to 76.6 µM), usual class: activators;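 also: plate controls were DMSO vehicle for no effect and reference control for full effect; nearly all actives have a fitted effect of over 55% in size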
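Read-out: OD at 600 nm after 24hr at 30C, reporting rescue of FUS-induced yeast toxicity. Cells at OD 0.005 in galactose (2%) minimal medium; compounds tested in a dilution series; CP55940 titration from 92uM final as control.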
TDP-43 yeast inh: qHTS of TDP-43 Inhibitors; TDP-43 expressing yeast growth rescue, BacTiter-Glo, 24 h; Potency, µM (series often up to 46.1 µM), inactives show at the top dose growth rescue (activation), most hits filed as activators; 410,000 compounds, 1.8% hits; also: % of control where 0% means no effect; nearly all actives have a fitted effect of over 50% in size
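In this qHTS, compounds that restore growth of yeast expressing TDP-43 appear as activators. Cells (OD600=0.02, galactose medium, raffinose-pregrown) are incubated with compound 24 hr at 30 deg C and growth is quantified by BacTiter-Glo.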
* = called active by the depositor; [ ] = another dose, or the depositor's remark. Hits are enriched below; roughly 2.1% of the tested compounds scored in any of these assays. Calls follow the shape of the dose curve; as a rule, active = well fitted curve in the direction sought with a large enough effect; inconclusive = small, poorly fitted or top-dose-only effect, or another doubt; inactive = no such curve, though single readings can be large; an effect the other way counts as inactive or inconclusive. Potency is read from the fitted curve at half-maximal effect.

Cc1ccc(-c2nc3sc(CCNC(=O)c4ccc(Br)o4)c(C)n3n2)cc1 was read as Abeta yeast res inactive, FUS suppressor inconclusive and TDP-43 yeast inh 18µM*.
Screening O=C(O)c1ccc(N2CCN(c3ccc(Cl)cc3)CC2)c([N+](=O)[O-])c1 returned aSyn rescue 15%, Abeta yeast res inactive, FUS suppressor inactive and TDP-43 yeast inh -10%.
COc1ccccc1-c1nn(-c2ccccc2)cc1C(=O)N1CCc2ccccc2C1 was read as aSyn rescue inconclusive, Abeta yeast res inactive, FUS suppressor inconclusive and TDP-43 yeast inh 23%.
Screening Cc1cc(Cl)ccc1NC(=S)NCc1ccc(F)cc1 returned aSyn rescue -8%, Abeta yeast res inactive, FUS suppressor inactive and TDP-43 yeast inh 18µM*.
Screening CC(C)OC(=O)c1cccc(C(=O)Nc2cccc(NC(=O)c3cccc(C(=O)OC(C)C)n3)n2)n1 returned aSyn rescue -3%, Abeta yeast res inactive, FUS suppressor inactive and TDP-43 yeast inh -21%[0.397 µM].
Screening Cn1cc(C(=O)N2CCN(c3cccc(C(F)(F)F)c3)CC2)c2c3ccccc3n(C)c2c1=O returned Abeta yeast res inactive, FUS suppressor inconclusive and TDP-43 yeast inh 28µM*.
For Cc1ccc(/C(O)=C2\C(=O)C(=O)N(CCc3c[nH]c4ccccc34)C2c2cccnc2)cc1 (stereo unspecified) the results were aSyn rescue -2%, Abeta yeast res inactive, FUS suppressor 35µM* and TDP-43 yeast inh -17%.
For COc1ccccc1CCNS(=O)(=O)CCNC(=O)c1ccccc1 the results were aSyn rescue -2%, Abeta yeast res inactive, FUS suppressor inactive and TDP-43 yeast inh -1%.
COc1ccc(C(=O)CC2(C(=O)O)CCCCC2)cc1 was read as aSyn rescue 14%, Abeta yeast res inactive, FUS suppressor inactive and TDP-43 yeast inh 16µM*.
`C=CCn1c(N)c(C(=O)Nc2ccc(C)c(C)c2)c2nc3ccccc3nc21` gave aSyn rescue 7%, Abeta yeast res inactive, FUS suppressor inactive and TDP-43 yeast inh 17%.
For Cc1cccc(Nc2nc(N)c([N+](=O)[O-])c(N3CC(C)CC(C)C3)n2)c1 (stereo unspecified) the results were aSyn rescue 8%, Abeta yeast res inactive, FUS suppressor inactive and TDP-43 yeast inh 17%.
`COc1ccc(C(C)=O)cc1COC(=O)C1CCN(C(=O)c2ccc(Cl)cc2)CC1` gave aSyn rescue 1%[1.84 µM], Abeta yeast res inactive, FUS suppressor inconclusive and TDP-43 yeast inh 20µM*.
Screening c1ccc(-c2nnc(N3CCCC3)nc2-c2ccccc2)cc1 returned aSyn rescue -7%, Abeta yeast res inactive, FUS suppressor inactive and TDP-43 yeast inh 18µM*.
`CCC(=O)NC(=S)Nc1cccc(NC(=O)c2ccccc2Cl)c1` gave aSyn rescue -2%, Abeta yeast res inactive, FUS suppressor inactive and TDP-43 yeast inh 14µM*.
`Cc1nn(CCCC(=O)NCc2ccc(F)cc2)c(=O)c2nccn12` gave aSyn rescue 2%, Abeta yeast res inactive, FUS suppressor inactive and TDP-43 yeast inh 8%.
COc1ccc(C)cc1NC(=O)COCc1cc(-c2ccc(F)cc2)on1 was read as Abeta yeast res inactive, FUS suppressor inconclusive and TDP-43 yeast inh 35µM*.
CC(C)(C)C(=O)Nc1ccc(C(=O)N/N=C/c2ccccc2OC(=O)c2ccc(Cl)cc2)cc1 was read as aSyn rescue 2%, Abeta yeast res inactive, FUS suppressor 22µM* and TDP-43 yeast inh -17%.
For COCCNc1nc(Oc2cccc(F)c2)c2sccc2n1 the results were aSyn rescue -3%, Abeta yeast res inactive, FUS suppressor inactive and TDP-43 yeast inh inconclusive.
Cc1ccc(Cc2c(-c3ccc(C)cc3)nc3ccc(Cl)cn23)cc1 was read as aSyn rescue 0%, Abeta yeast res inactive, FUS suppressor inactive and TDP-43 yeast inh 25µM*.
Screening CCC(CC)COC(=O)C(C#N)c1nc2ccccc2nc1N1CCOCC1 (stereo unspecified) returned aSyn rescue 6%, Abeta yeast res inactive, FUS suppressor inactive and TDP-43 yeast inh 20µM*.
`COc1cccc(-c2nn3c(-c4ccco4)nnc3s2)c1` gave Abeta yeast res inactive, FUS suppressor inactive and TDP-43 yeast inh 7.1µM*.
Screening O=S(=O)(c1ccccc1F)N1CCN(c2nc(-c3cccnc3)nc3ccccc23)CC1 returned aSyn rescue 4%, Abeta yeast res inactive, FUS suppressor inactive and TDP-43 yeast inh -16%.
For COc1ccccc1Cc1c(-c2ccco2)nc2ccc(Cl)cn12 the results were aSyn rescue 1%, Abeta yeast res inactive, FUS suppressor inactive and TDP-43 yeast inh inconclusive.
For Cc1ccc(S(=O)(=O)N2CCN(Cc3cccc(F)c3)CC2)cc1 the results were aSyn rescue 10%, Abeta yeast res inactive, FUS suppressor inactive and TDP-43 yeast inh -13%.
COc1ccccc1N(C)S(=O)(=O)c1ccc(C(=O)Nc2ccc(C)cc2C)cc1 was read as aSyn rescue 3%, Abeta yeast res inactive, FUS suppressor inconclusive and TDP-43 yeast inh 14%.
`Cc1ccc(C)c(N2CC(C(=O)Nc3cc(C)on3)CC2=O)c1` (stereo unspecified) gave aSyn rescue -6%, Abeta yeast res inactive, FUS suppressor inactive and TDP-43 yeast inh -9%.
Screening Cc1csc(NC(=O)c2ccc(C)c([N+](=O)[O-])c2)n1 returned aSyn rescue -10%, Abeta yeast res inactive and TDP-43 yeast inh 20µM*.
Screening O=C(CSc1nnc(-c2ccncc2)o1)c1cccc([N+](=O)[O-])c1 returned aSyn rescue 0%, Abeta yeast res inactive, FUS suppressor inactive and TDP-43 yeast inh inconclusive.
`C=CCn1c(C)cc(C(=O)COC(=O)c2cncc(Br)c2)c1C` gave aSyn rescue 19%, Abeta yeast res inactive, FUS suppressor inactive and TDP-43 yeast inh 20µM*.
CC1N(O)C(c2ccc(Cl)cc2Cl)N(O)C1(C)C (stereo unspecified) was read as aSyn rescue -6%, Abeta yeast res inactive, FUS suppressor inactive and TDP-43 yeast inh -7%.
`N#Cc1cnc(SCCc2ccccc2)nc1N` gave aSyn rescue 1%, Abeta yeast res inactive, FUS suppressor inactive and TDP-43 yeast inh 13µM*.
COc1ccc(OC(=O)c2ccncc2)cc1 was read as aSyn rescue 6%, Abeta yeast res inactive, FUS suppressor inactive and TDP-43 yeast inh 27%.
For Cc1cccc(NC(=O)c2c(C)oc3ncn(CC(C)C)c(=O)c23)n1 the results were Abeta yeast res inactive, FUS suppressor inactive and TDP-43 yeast inh 23%.
For O=C(O)CSCC(=O)NCc1c(Cl)cccc1Oc1ccccc1 the results were aSyn rescue -1%, Abeta yeast res inactive, FUS suppressor inactive and TDP-43 yeast inh 9%.
